From PubChem
Shown are actives, neighbours in structure and some others; about 9.2% of the full set was active somewhere.
SMN2 splice up: increases expression of the SMN2 splice variant; HEK293 SMN2-luciferase splicing reporter, luminescence, 30-36 h; Potency, µM (titrated, usually from 46.1 µM), for the others: top-dose activity change, positive = activation, most hits filed as activators; 210,000 tested, 2.8% active; AID 1458; also: % of control where 0% means no effect; nearly all actives have a fitted effect of over 55% in size
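HEK293 cells carry an SMN2 […]–luciferase reporter in which exon 7 inclusion puts luciferase in frame. Cells were plated 10-12 h before compound addition, then incubated 30-36 h at 37C. ONE-Glo luminescence was read; sodium butyrate at 4.5 mM final served as control.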
NPC1 prom act: NPC1 promoter activation; Huh7 NPC1 promoter luciferase reporter, 24 h; 320,000 tested, 2.4% active; AID 485313; Potency, µM (series often up to 9.22 µM), inactives show at the highest dose activation, actives largely listed as activators; also: % of control where 0% means no effect; nearly all actives have a fitted effect of over 60% in size
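Stable NPC1-promoter luciferase Huh7 line; cpd (DMSO) 24 h, 37 °C, 5% CO2; Amplite luciferase reagent 10 min RT; luminescence readout. qHTS format.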
FLuc modulator: inhibits or activates purified firefly luciferase, miR-21 counter-screen | Potency, µM (titrated, usually from 57.5 µM), for the others: at the top dose activity change, negative = inhibition, usual class: inhibitors | 360,000 tested, 6.9% active | purified FLuc, Km substrates, luminescence inhibition | AID 588342;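 also: plate controls were vehicle for no effect and reference inhibitor for full effect; nearly all actives have a fitted effect of over 55% in size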
Target sequence (P08659 whole entry, looked up): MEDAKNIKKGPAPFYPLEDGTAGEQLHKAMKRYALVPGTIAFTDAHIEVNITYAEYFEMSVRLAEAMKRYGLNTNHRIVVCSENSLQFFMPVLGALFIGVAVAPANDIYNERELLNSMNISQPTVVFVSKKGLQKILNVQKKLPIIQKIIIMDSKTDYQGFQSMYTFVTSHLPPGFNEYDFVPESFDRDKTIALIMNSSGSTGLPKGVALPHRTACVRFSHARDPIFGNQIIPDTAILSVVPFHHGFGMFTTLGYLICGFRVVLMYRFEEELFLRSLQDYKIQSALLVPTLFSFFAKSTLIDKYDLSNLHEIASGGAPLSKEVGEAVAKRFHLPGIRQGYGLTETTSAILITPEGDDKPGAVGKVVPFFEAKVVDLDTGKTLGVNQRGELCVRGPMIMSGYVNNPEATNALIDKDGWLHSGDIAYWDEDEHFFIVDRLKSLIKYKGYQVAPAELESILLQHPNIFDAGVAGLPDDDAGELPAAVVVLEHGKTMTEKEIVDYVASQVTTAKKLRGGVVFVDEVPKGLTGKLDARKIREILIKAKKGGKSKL
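Biochemical qHTS of compounds, final roughly 60 µM downward over six points, against 10 nM purified firefly luciferase using Km concentrations of substrates (10 uM D-luciferin, 10 uM ATP) in Tris acetate pH 7.5 buffer; luminescence output.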
ELG1 genotoxic: inducers of genotoxicity in HEK293T ELG1-luciferase cells; HEK293T ELG1-luciferase reporter, luminescence, 16 h; Potency, µM (top dose mostly 46 µM), without a hit: at the top dose activity change, positive = activation, usual class: activators; 330,000 tested, 1.3% active; AID 504466; also: % of control where 0% means no effect; nearly all actives have a fitted effect of over 60% in size
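Reporter readout depends on ELG1 protein level, which increases with genetic stress. After 16 hr compound exposure at 37 °C, luciferase activity was quantified using ONE-Glo.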
ELG1 repair inh: blocks ELG1-dependent DNA repair in HEK293T cells | AID 504467 | Potency, µM (titrated, usually from 46.1 µM), without a hit: at the top dose activity change, negative = inhibition, most hits filed as inhibitors | HEK293T ELG1-luciferase reporter, luminescence, 16 h; DNA damage induced by 5-fluorouridine | 330,000 tested, 2.3% active; also: % is scaled to controls: 0 for no effect and ±100 for the full control effect; nearly all actives have a fitted effect of over 55% in size
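5-Fluorouridine DNA damage + compound/DMSO, 2,000 cells/well, 16 h, 37 °C/5% CO2. ONE-Glo, 30 min RT, luminescence. Readout = decrease in reporter signal.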
Rab9 prom act: activates the Rab9 promoter; Huh7 Rab9 promoter-luciferase reporter, luminescence, 24 h; Potency, µM (series often up to 9.22 µM), for the others: top-dose activation, negative = inhibition, most hits filed as activators; 320,000 tested, 2.8% active; also: % of control where 0% means no effect; nearly all actives have a fitted effect of over 60% in size
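Quantitative HTS format; Huh7 Rab9-luciferase reporter cells (1500/well) receive compound 2 h post-plating, incubate 24 h at 37 °C, then get luciferase reagent for 10 min before luminescence reading.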
* = called active by the depositor; ? = inconclusive; / = no result given; [ ] = dose if it differs, or a comment. Calls follow the shape of the dose curve; as a rule, active = well fitted curve in the direction sought with a large enough effect; inconclusive = small, poorly fitted or top-dose-only effect, or another doubt; inactive = no such curve, though single readings can be large; an effect the other way counts as inactive or inconclusive. Potency is read from the fitted curve at half-maximal effect.

SMILES	SMN2 splice up	NPC1 prom act	FLuc modulator	ELG1 genotoxic	ELG1 repair inh	Rab9 prom act
COc1ccc(NS(=O)(=O)c2cc(OCC(N)=O)c(C)cc2Cl)cc1	-11%	-2%	3%	-3%	0%	1%
CCC1CCCCN1C(=O)COC(=O)c1cccs1 (centres undefined)	/	/	/	3%	29%	/
C(=N\Nc1nc(-c2cccnc2)nc2ccccc12)/c1ccccc1	/	14%	1.3µM*	-4%	?	19%
CCCCCN(C(=O)CCC(=O)OCC(=O)c1ccc(C(C)(C)C)cc1)c1c(N)n(CCCC)c(=O)[nH]c1=O	/	18%	?	-2%	?	24%
NNc1nc2sc3c(c2c(=O)n1-c1ccccc1)CCCC3	/	-6%	12µM*	5%	-25%	1%
Cc1ccc(/C=N/Nc2cn[nH]c(=O)n2)o1	13%	-2%	-16%	3%	15%	12%
COc1ccc(NC(=O)Nc2cccs2)cc1OC	-7%	18%	21µM*	?	?	20%
CCN1C/C(=C/c2cccc([N+](=O)[O-])c2)C(=O)/C(=C/c2cccc([N+](=O)[O-])c2)C1	-101%	-36%	-3%	-16%	2.6µM*	-50%
COc1cc(NC(=O)COC(=O)Cn2cnc3c2c(=O)n(C)c(=O)n3C)cc(OC)c1	/	-4%	-2%	1%	13%	-1%
Cc1cc(C(=O)COC(=O)c2ccc(NC(=O)CC#N)cc2)c(C)n1-c1ccc(OC(F)F)cc1	/	/	/	-4%	?	/
COC(=O)Nc1ccc(S(=O)(=O)N2CCCc3cccc(O)c32)cc1	/	-25%	-7%	-8%	18µM*	-21%
CCCCn1cnc2c(sc3nc4c(cc32)CSC(C)(C)C4)c1=O	4µM*	0.63µM*	1.1µM*	?	?	1.1µM*
OC1C=C2CCN3Cc4cc5c(cc4C(C1O)C23)OCO5 (centres undefined)	-49%	/	/	/	/	/
N#Cc1ccccc1CSc1nnc(-c2ccccc2)o1	11µM*	/	3.8µM*	/	/	/
O=C(Nc1ccccc1NC(=O)NC1CCCCC1)NC1CCCCC1	-78%	-5%	?	-31%	11%	-7%
CCCCC1(C)OC(=O)C(=Cc2ccc(-c3ccc(Cl)c(C(=O)O)c3)o2)C(=O)O1 (centres undefined)	/	3%	?	0%	6%	-2%
COc1ccc(-c2onc(C)c2C)cc1S(=O)(=O)NCc1ccco1	/	/	4%	/	/	/
O=C(NCCc1ccccc1)C1CCN(c2ncnc3c2nc2n3CCCCC2)CC1	/	/	1%	/	/	/
COC(=O)c1sc(NC(=O)CSc2nnnn2C)nc1C	/	2.2µM*	17µM*	15µM*	?	2µM*
Cc1nc(-c2ccc3c(c2)CCC(=O)N3)cs1	/	?	17µM*	?	?	?
O=C(O)c1cccc(NC(=O)c2ccc3c(c2)C(=O)N(c2ccccc2)C3=O)c1	/	2%	0.27µM*	4%	?	-2%
Cc1ccc2c(C)c(C(=O)Nc3ccc(S(=O)(=O)Nc4onc(C)c4C)cc3)oc2c1	/	-5%	-17%	0%	2%	-3%
CCN(CC)c1ccc(/C=N/NC(=O)c2cc(C)nc3ccccc23)cc1	/	2%	?	13%	0%	-5%
COc1ccc(/C=N/NC(=S)Nc2ccccc2)cc1	10µM*	?	11µM*	?	?	4µM*
COc1cccc(Nc2nc(C)nc3c2oc2ccccc23)c1	/	-7%	?	-10%	-7%	-2%
Cc1cc(C)c(OCC(=O)Nc2ccc3c(c2)OCO3)cc1C	/	21%	-16%	?	?	28%
COc1cccc(C(=O)Nc2ccc(NC(C)=O)cn2)c1	?	?	21µM*	?	?	?
CC(=C/c1ccccc1)/C=N/NC(=O)c1ccccn1	/	0.45µM*	0.6µM*	?	?	0.45µM*
Cc1ccc(-c2cc(C(F)(F)F)nc(SCC(=O)c3cccc([N+](=O)[O-])c3)n2)cc1	-19%	-4%	-4%	-6%	18µM*	-13%
O=C1C=C(c2cccc(CO)c2)C[C@@H](c2ccc(F)cc2)C1	/	1%	0%	0%	9%	0%
